How the values were obtained:
Assay type in all cases: functional
[1] = biological target: Solute carrier family 2, facilitated glucose transporter member 1 (Homo sapiens) (UniProt P11166); assay: ST_JUDE_LEISH: Cytotoxicity at 2uM final concentration against transgenic Leishmania Mexicana promastigotes LmGLUT1 that are glucose transport deficient and complemented with the human glucose transporter GLUT1. Activity is measured by DNA content using SYBR green in vitro
[2] = biological target: Hexose transporter 1 (Plasmodium falciparum) (UniProt O97467); assay: ST_JUDE_LEISH: Cytotoxicity at 2uM final concentration against transgenic Leishmania Mexicana promastigotes LmPfHT that are glucose transport deficient and complemented with the Plasmodium falciparum hexose transporter. Activity is measured by DNA content using SYBR green in vitro
[3] = biological target: Glucose transporter (Leishmania mexicana) (UniProt O61059); assay: ST_JUDE_LEISH: Cytotoxicity at 2uM final concentration against transgenic Leishmania Mexicana promastigotes LmGT2 that are glucose transport deficient and complemented with the L. Mexicana glucose transporter 2. Activity is measured by DNA content using SYBR green in vitro

Solute carrier family 2, facilitated glucose transporter member 1 (Homo sapiens), sequence (P11166 whole entry): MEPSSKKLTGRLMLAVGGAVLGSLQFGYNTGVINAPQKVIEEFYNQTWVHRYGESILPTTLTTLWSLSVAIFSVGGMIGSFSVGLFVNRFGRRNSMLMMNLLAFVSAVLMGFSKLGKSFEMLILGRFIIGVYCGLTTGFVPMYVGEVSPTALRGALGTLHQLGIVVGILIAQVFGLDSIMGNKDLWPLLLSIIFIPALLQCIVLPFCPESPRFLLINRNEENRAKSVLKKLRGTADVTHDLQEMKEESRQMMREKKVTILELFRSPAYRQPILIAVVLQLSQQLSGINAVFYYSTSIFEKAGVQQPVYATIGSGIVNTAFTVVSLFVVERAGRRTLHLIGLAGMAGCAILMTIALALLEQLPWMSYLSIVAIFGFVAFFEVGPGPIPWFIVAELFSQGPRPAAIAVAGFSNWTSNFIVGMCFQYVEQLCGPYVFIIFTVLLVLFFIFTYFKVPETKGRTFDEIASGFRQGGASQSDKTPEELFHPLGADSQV

| SMILES | inhibition [1] | inhibition [2] | inhibition [3] |
| --- | --- | --- | --- |
| O=C(Nc1ccc(Cl)cc1C(=O)Nc1cccc(F)c1)c1ccc([N+](=O)[O-])cc1 | 0.5% | 0.92% | 1.58% |
| Cc1ccc(S(=O)(=O)N2CCN(C(=O)c3cc(-c4cccs4)n[nH]3)CC2)c(C)c1 | 2.83% | 2.34% | -0.33% |
| COc1cc(OC)cc(-c2nn(-c3ccc([N+](=O)[O-])cc3C#N)c(=S)n2Cc2ccco2)c1 | 0.03% | -1.55% | 4.15% |
| c1ccc(-c2nc(NC3CCCCC3)cc(C3CC3)n2)nc1 | 1.84% | 1.91% | 1.62% |
| C1=CN(Cc2ccccc2)C=CC1=C1C=Nc2ccccc21 | 12.1% | 10.4% | 8.71% |
| COc1ccc2nc(N3CCN(C(=O)OC(C)(C)C)CC3)nc(NCCCc3ccccc3)c2c1 | 28.4% | 23.1% | 8.03% |
| CNS(=O)(=O)c1ccc(NC(=O)c2cc(-c3cccnc3)nc3ccc(Br)cc23)cc1 | 2.58% | 2.73% | 3.77% |
| O=C(Nc1cccc(C(F)(F)F)c1)c1cccc(S(=O)(=O)NC2CCN(CC3CCCCC3)C2)c1 (configuration not stated) | 0.18% | -0.46% | 2.99% |
| O=C(/C=C/c1ccc(Cl)c(Cl)c1)NCCCCCN1CCCC(CNS(=O)(=O)c2cccc(C(F)(F)F)c2)C1 (configuration not stated) | -0.87% | -0.18% | -1.57% |
| CCN(CCNC(=O)Cn1c(C)cc2cc([N+](=O)[O-])ccc21)c1cccc(C)c1 | 6.46% | 6.77% | 6.91% |
| CC(C)(O)CC(C)(C)c1cc(Cl)ccc1O | 6.46% | 5.76% | 4.82% |
| CC(C)CN1CCCN(Cc2cccc(NC(=O)c3cc4ccccc4s3)c2)CC1 | -0.04% | -0.28% | -5.16% |
| CC(=O)N(Cc1nc(-c2cc(Cl)c(Cl)s2)cs1)c1c(C)cccc1C | 4.94% | 4.38% | 5.58% |
| O=[N+]([O-])c1ccc2nccnc2c1 | 6.19% | 5.71% | 6.9% |
| O=C(Nc1ccc(-c2ccc(-c3nc4cc(C(F)(F)F)ccc4[nH]3)cc2)cc1)Nc1ccc(F)c(F)c1F | -0.4% | -0.22% | -1.44% |
| C[C@H]1CN(Cc2cccc(-c3cc(CNC(=O)c4cccc(C(=O)c5ccc(Cl)c(Cl)c5)c4)ccc3F)c2)CCN1 | 1.24% | 2.34% | 1.43% |
| COc1ccc2nccc(N3CCC(SCCNCc4cc5c(cn4)OCCO5)C3)c2n1 (configuration not stated) | 0.61% | 0.85% | -2.04% |
| N=C(Cc1ccc(Cl)cc1)NCCN1CCCCCC1 | 5.13% | 7.11% | 6.19% |
| Cc1cc(NC(=O)Nc2ccc(Cl)cc2F)c2ccccc2n1 | 3.45% | 4.56% | 1.56% |
| C=CCOC(=O)N1CCC(CNCc2ccc(-c3ccc(-c4nc5ccccc5[nH]4)s3)cc2)C1 (configuration not stated) | 5.91% | 6.02% | 5.42% |
| CN(C)CCOc1cc(NC(=O)Nc2ccc(-c3ccccc3)cc2Cl)ccc1I | 1.19% | 0.57% | -2.09% |
| COc1ccc(-c2cccc(NC(=O)c3cccc(C#N)c3)c2)cc1CN(C)CCO | 3.7% | 5.06% | 5.5% |
| Cc1cc(CNCCCCCCCNCc2ccc(Cl)cc2)ccc1O | 0.64% | 3.98% | 0.81% |
| O=C(C=Cc1ccc(Cl)c(Cl)c1)NCCCCCN1CCC(CCCNC(=O)c2sc3ccccc3c2Cl)CC1 | 2.7% | 0.72% | 1.61% |
| Cc1c[nH]c(CCNC(=O)c2cc(-c3ccc(Cl)cc3)cs2)n1 | 2.64% | 0.26% | 2.79% |

| SMILES | inhibition [1] | inhibition [2] | inhibition [3] |
| --- | --- | --- | --- |
| CC(C)CCN1C(=O)C(NC(=O)Oc2ccccc2)C(=O)N(CC23CC4CC(CC(C4)C2)C3)c2ccccc21 (configuration not stated) | -1.21% | -2.53% | -2.02% |
| O=C(Nc1ccc(Cl)cn1)c1sc2ccccc2c1O | 3.18% | 3.43% | 0.99% |
| O=C(Nc1cc(Cl)cc(Cl)c1)Nc1ccnc2ccccc12 | 2.68% | 2.02% | -2.71% |
| Cc1cc(N[C@@H](Cc2ccccc2)C(=O)NCCOc2ccccc2)nc(NCCc2ccc(F)cc2)n1 | 15.1% | 11.7% | 10.1% |
| COc1ccc2nccc([C@@H](O)CN3CCC(NCCOc4ccc(F)cc4[N+](=O)[O-])CC3)c2c1 | -1.59% | -1% | 1.61% |
| COc1ccc(OC)c(Cc2cnc3nc(N)[nH]c(=O)c3c2C)c1 | 3.38% | 4.59% | 5.15% |
| CCCOc1ccc(N2C(N)=NC(N)=NC2(C)C)cc1 | 3.43% | 1.16% | 2.09% |
| O=C(Nc1cccc(C(F)(F)F)c1)c1ccc(S(=O)(=O)NCC2CCN(CC3CCCCC3)CC2)cc1 | 3.47% | 2% | 3.8% |
| CCN(CC)CCNC(=O)c1ccc(NC(=O)c2oc3c(Cl)cccc3c2C)cc1 | 12.1% | 8.3% | 7.44% |
| COc1ccc(CNC2Cc3ccccc3C2)cc1-c1ccc(S(=O)(=O)NCCN2CCCC2)cc1 | 3.15% | 1.44% | -2.73% |
| N#Cc1ccc(-n2cc(C(=O)Nc3ccc4c(c3)CCN(C3CCC3)CC4)c(C(F)(F)F)n2)cc1 | 7.01% | 6.79% | 4.42% |
| CCCCCCCN1CCC(NC(=O)Nc2ccnc3ccc(OC)cc23)C(C(=O)OCC)C1 (configuration not stated) | -2.21% | 0% | -2.59% |
| O=C(Cn1c(SCc2cccc(F)c2F)cc(=O)c2ccccc21)N(CCc1c[nH]cn1)Cc1ccc(-c2ccc(C(F)(F)F)cc2)cc1 | 4.17% | 5.15% | 2.52% |
| Oc1ccc(CCNc2nc(NCc3ccccc3-c3ccc(C(F)(F)F)cc3)nc(NC3CCNCC3)n2)cc1 | 1.32% | 0.48% | 0.66% |
| COc1ccc(CSC2CCCCC23NC(=S)NC3=S)cc1 (configuration not stated) | 4.42% | 1.41% | 3.2% |
| Oc1ccc(CCCNc2nc(NCc3ccccc3-c3ccccc3)nc(NC3CCNCC3)n2)cc1 | -1.61% | -0.26% | -0.11% |
| c1ccc2sc(-c3csc(Nc4ccncc4)n3)nc2c1 | -1.14% | 1.09% | 6.37% |
| Cc1cccc2nc(-c3cccc(-c4ccc(NC(=O)Cc5ccccn5)cc4)c3)[nH]c12 | 4.3% | 2.5% | 2.64% |
| CCN(CC)CCn1c2ccccc2c2ccc(C(=O)Nc3ccc4sc(C)nc4c3)cc21 | 13.2% | 11.9% | 8.05% |
| O=C(Nc1cccc(CN2CCCN(CC3CCCCC3)CC2)c1)c1ccc(Cl)c(Cl)c1 | 12.1% | 12.2% | 10.5% |
| CCC1N=C(N)N=C(N)N1OCCCOc1c(Cl)cc(Cl)cc1Cl (configuration not stated) | 3.53% | 2.05% | 3.44% |
| N#Cc1ccc(N2CCN(Cc3cccc(-c4ccc(-c5nc6ccccc6[nH]5)cc4)c3)CC2)nc1 | 6.09% | 3.68% | -0.67% |
| CCN(CC)c1ccc(C(c2ccc(N(CC)CC)cc2)c2cccc([N+](=O)[O-])c2)cc1 | 15.2% | 13.8% | 11.1% |
| COc1cccc(-c2cccc(CNC3CCN(CC4Cn5c(=O)ccc6ccc(F)c4c65)CC3)c2)c1 (configuration not stated) | 6.16% | 2.1% | 1.71% |
| N#Cc1ccc(CN2CCC(Oc3ccc(NC(=O)c4ccsc4)cc3Cl)C2)cc1 (configuration not stated) | 8.19% | 11.8% | 8.45% |

| SMILES | inhibition [1] | inhibition [2] | inhibition [3] |
| --- | --- | --- | --- |
| Cc1ccc(NC(=O)NC2CCN(c3ccnc4ccccc34)CC2)cc1 | 1.13% | 1.21% | 2.3% |
| O=C1C(c2ccccc2)=C(Nc2ccc(Cl)cc2)c2ccccc21 | 1.6% | 1.45% | 2.61% |
| Cc1cnccc1/C=C/c1cccc(OCCN2CCc3ccc(S(C)(=O)=O)cc3CC2)c1 | 1.95% | 2.77% | 1.68% |
| Cc1nc2nc(N)nc(N)c2c(C)c1Cc1ccccc1I | 9.13% | 8.12% | 6.31% |
| COc1cc(F)c2ncc(Cl)c([C@@H](O)CN3CCC(NCc4ccc5c(n4)NC(=O)CO5)CC3)c2c1 | 6.57% | 3.3% | 2.71% |
| COc1ccc(CNC2CCCC2)cc1-c1ccc(S(=O)(=O)NCCN2CCCC2)s1 | 1.79% | 2.89% | 3.68% |
| CC(=O)Nc1nc(C(=O)Nc2ccc(-c3cccc(-c4nc5cc(F)ccc5[nH]4)c3)cc2)cs1 | 2.47% | 2.89% | 3.35% |
| CCCCCC(C)N/C(=N/c1cccc(Cl)c1Cl)Nc1ccc(C#N)cc1O (configuration not stated) | 5.91% | 4.59% | 2.7% |
| Nc1nc(N)c2c(ccc3[nH]ccc32)n1 | 0.22% | 2.46% | 2.25% |
| Cc1c(C(C)(C)C)ccc2nc(N)nc(N)c12 | 64% | 63.5% | 56.6% |
| COc1ccc(-c2nonc2NC(=O)c2ccc(C(C)(C)C)cc2)cc1OC | -0.32% | 0.21% | -0.16% |
| COc1cc(Cc2cnc(N)nc2N)cc(OCCCCCC(N)=O)c1OC | -0.36% | -2.79% | 1.17% |
| O=C(C=Cc1ccc(Br)cc1)N1CCC(CCN2CCC(c3c[nH]c4ccccc34)CC2)CC1 | 4.46% | 8.48% | 4.25% |
| COC(=O)c1cccc(CNCc2ccc(-c3ccc(-c4nc5ccccc5[nH]4)s3)cc2)c1 | 9.31% | 9.04% | 9.28% |
| CC1=C(C(=O)OCCOCc2ccccc2)C(c2ccccc2C(F)(F)F)C(C(=O)OCCOCc2ccccc2)=C(C)N1 | -0.46% | -0.98% | -2.95% |
| Cc1nnc(N2C(=N)SC(=Cc3ccc(-c4ccc(OC(F)(F)F)cc4)o3)C2=O)s1 | 4.77% | 2.59% | 3.61% |
| COc1cc(F)c2ncc(Cl)c(CCN3CCC(NCc4ccc5c(n4)NC(=O)CO5)CC3)c2c1 | 3.28% | 4.15% | -1.5% |
| COc1ccc(CCNCCCCCCNCCCc2ccc(Cl)cc2)cc1OC | 4.72% | 2.45% | 4.39% |
| CC(C)N1CCN(CCCNc2c3ccccc3nc3ccccc23)CC1 | 40.1% | 58% | 19% |
| O=C(Nc1cccc(C(F)(F)F)c1)c1ccc(S(=O)(=O)NC2CCN(CC3CCCCC3)C2)cc1 (configuration not stated) | 3.79% | 3.31% | 4.54% |
| CN1CCC(NCc2cccc(-c3ccc(S(=O)(=O)NCCc4ccccn4)c(F)c3)c2)CC1 | 1.22% | 0.03% | 0.94% |
| CC(=O)Nc1ccc(CN2CCc3ccc(NS(=O)(=O)c4cccc(OCc5ccc(Cl)cc5)c4)cc3CC2)s1 | 2.65% | -0.08% | 0.54% |
| COc1ccc(Nc2cc(C)nc(NCc3ccc4c(c3)OCO4)n2)cc1 | 5.82% | 4.09% | 1.69% |
| NS(=O)(=O)c1cccc(Nc2nccc(-c3c(-c4cccc(NC(=O)c5c(F)cccc5F)c4)nn4ccccc34)n2)c1 | 2.78% | 7.67% | 1.61% |
